# PubChem BioAssay (NCI)
# The panel holds about 83,000 compounds, 20% with a hit somewhere; the sample as a whole holds those more often.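 Single-dose data. Exposure time 48 hours. Values below 10 considered active.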 Unmarked numbers belong to inactive results. Active and inactive are the calls of the source.
# What was measured:
# Test in all cases: NCI-60 one-dose screen, 48 h (100 = growth as untreated, 0 = no growth, -100 = all killed)
# Conditions in all cases: 10 µM unless noted
# [1] = test system: HCT-15 colon
# [2] = test system: HT29 colon
# [3] = test system: SNB-75 CNS
# [4] = test system: SNB-19 CNS
# [5] = test system: U251 CNS
# [6] = test system: PC-3 prostate
# [7] = test system: SK-MEL-5 melanoma
# [8] = test system: UACC-62 melanoma
# [9] = test system: LOX IMVI melanoma
# [10] = test system: SK-MEL-28 melanoma
# [11] = test system: SK-MEL-2 melanoma
# [12] = test system: EKVX NSCLC
# [13] = test system: SN12C renal
# [14] = test system: UO-31 renal
# [15] = test system: TK-10 renal
# [16] = test system: ACHN renal
# [17] = test system: CCRF-CEM leukemia
# [18] = test system: MOLT-4 leukemia
# [19] = test system: CAKI-1 renal
# [20] = test system: A498 renal
Structure (SMILES),growth [1],growth [2],growth [3],growth [4] [%],growth [5],growth [6] [%],growth [7],growth [8],growth [9],growth [10],growth [11] [%],growth [12] [%],growth [13] [%],growth [14] [%],growth [15] [%],growth [16] [%],growth [17],growth [18],growth [19],growth [20] [%]
CC(=O)c1cc2c(N)c(C(=O)Nc3cncc4ccccc34)sc2nc1C,95.4%,107%,91.5%,98.5,106%,93.8,98.5%,76.1%,98.9%,102%,91.2,100,95.3,80.1,119,97.1,104%,90.3%,,
O=S(=O)(c1ccccc1)N1CCCc2ccccc21,99.3%,99.8%,95%,97.2,90.3%,91.3,102%,91.7%,96.4%,105%,103,,98.9,80.4,94.5,99.4,92.4%,94.6%,101%,77.1
COc1cccc(C(Cc2ccccc2)Nc2ccccc2)c1OC (stereo not given),91.3%,73%,90.1%,104,89.8%,83.2,97.1%,88.7%,98.1%,107%,83,96.1,103,85.4,96.7,106,87.5%,78.6%,,90
c1ccc(N2N=C(c3cccc(Nc4ccncc4)c3)CC2c2ccc3c(c2)OCO3)cc1 (stereo not given),-26% (active),6.66% (active),5.74% (active),42.4,4.31% (active),14.3,-14.3% (active),62.1%,-22.1% (active),-52.7% (active),39,45.8,40.8,30.6,63.1,28.7,,7.98% (active),,46.1
COc1ccc(-c2nc(N=Nc3c(O)[nH]c4ccccc34)nc(N3CCOCC3)c2C#N)cc1,69.9%,49.2%,44%,72.6,37.8%,72.7,57.5%,50.3%,66.8%,72.2%,,74.5,73.3,84.8,71.5,25,75.5%,80.8%,43.3%,67.4
O=S(=O)(c1cccc(NC2=Nc3cccc4cccc2c34)c1)N1CCCC1,60.4%,67.4%,73.3%,77.8,65.7%,52.4,44.7%,51.7%,66.7%,81.4%,,62,72.2,67.5,90.5,66.9,41.7%,57%,78%,75.1
COc1cc(C2CC(c3cccc(Nc4ccncc4)c3)=NN2c2ccccc2)cc(OC)c1OC (stereo not given),28.2%,1.04% (active),44.2%,68.1,19.7%,30.2,-52.5% (active),96.2%,33.8%,5.22% (active),,71.2,62.5,53.3,82.8,65.6,6.7% (active),1.73% (active),43.6%,74.9
Cc1ccccc1-c1cc(Cc2ccc(F)cc2)c(=O)[nH]n1,110%,117%,101%,88.2,106%,116,98.3%,99.6%,98.9%,118%,122,,148,70.5,122,105,-50.9% (active),58.1%,54.4%,117
COc1cc2nc(-c3ccc(C(F)(F)F)cc3)cc(OCCCN3CCC(O)CC3)c2cc1OC,9.78% (active),9.01% (active),-7.26% (active),62,46.3%,40.6,-56.3% (active),-31.3% (active),-74.4% (active),62.7%,47.6,,37.4,24.2,85.7,31.2,,35.3%,-6.95% (active),
CC(C)Cc1ccc(C(C)C(=O)NCc2ccc(Cn3c(=O)sn(-c4ccc(Cl)cc4)c3=O)cc2)cc1 (stereo not given),83.2%,75.6%,79.4%,83.9,65.5%,82.8,94.1%,66.4%,76.1%,77%,,82.6,84.1,65.4,74.2,56.5,96.2%,85.7%,74.7%,95
COc1ccc(C2CC(c3cccc(Nc4ccncc4)c3)=NN2c2ccccc2)cc1 (stereo not given),-22.9% (active),-3.3% (active),65.3%,84.3,8.79% (active),37.3,49.2%,97%,28.5%,-88.3% (active),71.7,,80.6,64.3,68.7,69.2,30.7%,10.7%,51.5%,78
CCCCCCCCCCCCC1CCC/C=C\CCC(=O)O1 (stereo not given),101%,102%,84.6%,101,110%,87,104%,101%,105%,118%,,97.1,105,90.4,97.7,107,76.4%,-8.63% (active),111%,117
CCN(CC)CCCCCCNc1cc(OC)cc2cccnc12,-4.8% (active),-44.8% (active),75.5%,95.6,5.33% (active),82.8,68.5%,102%,-60.4% (active),-11.8% (active),,90.1,89.4,62.6,130,99.6,-35.6% (active),-57.3% (active),90.4%,63.5
Fc1ccc(-n2cc(COc3ncnc4sc5c(c34)CCCC5)nn2)cc1Cl,100%,97.3%,90.5%,94.7,99.7%,89.5,103%,92.2%,93.7%,110%,103,,98.7,82.3,113,102,89%,98.8%,,
COc1ccccc1-c1c(-c2ccc(Cl)cc2)c2cc3c(cc2[nH]c1=O)OCCO3,73.5%,69.6%,88.6%,94.9,75.3%,41.5,63.8%,71%,73.9%,90.4%,,53.6,85.4,61.9,86,70.5,41.7%,3.15% (active),54.9%,86.8
CCc1c(Nc2ccc(C)cc2)[nH]c(N)nc1=S,99.7%,103%,93.5%,98.3,97%,107,101%,93.8%,105%,104%,103,,98.4,91.5,111,98,107%,110%,89.8%,
CC1(C)[C@H](O)CC[C@]2(C)[C@@H]1CC[C@@]13C[C@@H](CC[C@H]12)[C@@](O)(CO)C3,105%,112%,102%,99.7,108%,111,101%,105%,103%,108%,,104,103,93.6,108,106,106%,108%,97.8%,96.9
O=C(Nc1sc2c(c1C(=O)O)CCCC2)c1cccc(C(F)(F)F)c1,89.3%,97.7%,104%,100,88.3%,90.8,81.2%,77.5%,102%,94.4%,98.6,,95.6,85.8,105,87.9,,96.9%,91.1%,
NC(=O)CN1CCN(c2ccccc2Cl)CC1,107%,101%,119%,118,111%,105,110%,113%,109%,110%,92.4,,109,82.7,116,103,115%,111%,96.4%,
CCN1C(=O)N(CC)C2NC(SC)=NC21 (stereo not given),103%,108%,86%,97.8,101%,99.5,104%,96.2%,93.1%,97.8%,,97.6,95.9,89.7,115,99.8,,102%,87.9%,90.2
COc1ccccc1/C=C1\Oc2cc(OCCCN3CCCC3)ccc2C1=O,77.7%,16.4%,83.5%,91.2,76.5%,85.8,79.8%,95.6%,75.8%,91.9%,,90.6,86.9,77.9,104,97.4,,93.3%,77.8%,77.3
COc1cc(-c2nc3occn3c2-c2ccnc(NCCNS(=O)(=O)c3ccc(Cl)cc3)n2)ccc1F,74.7%,53.1%,69.1%,91.6,90%,56.4,66.1%,57.1%,81.9%,102%,,78.1,71.5,36.4,89,77.7,,54%,60.9%,62.3
